Laboratory results reported in the supplement of paper PMC13380429.

Key:
[1] = test system: Vero E6 infected with SARS-CoV-2; assay: morphology score (similarity to uninfected cells); higher = more like uninfected cells; details: 24 h
[2] = test system: Vero E6 infected with SARS-CoV-2; assay: SARS-CoV-2 infection rate relative to infected DMSO; higher = more infection, active = 60 or less; details: 24 h

Compound | morphology score [1] | SARS-CoV-2 infection rate [2]
N#C[C@@H]1CCCN1C(=O)CNC12CC3CC(CC(O)(C3)C1)C2 [vildagliptin] (10 µM) | 0.00182 | 91% (inactive)
NC(=O)c1cccc(N)c1 [3-amino-benzamide] (10 µM) | -0.037 | 102% (inactive)
CC(C)c1ccc2oc3nc(N)c(C(=O)O)cc3c(=O)c2c1 [amlexanox] (10 µM) | -0.183 | 111% (inactive)
COC(=O)CCc1ccc(OCC(O)CNC(C)C)cc1 (configuration not stated) [esmolol] (10 µM) | -0.00906 | 116% (inactive)
N[C@H](Cc1cc(I)c(Oc2ccc(O)c(I)c2)c(I)c1)C(=O)O [liothyronine-(isomer)] (10 µM) | 0.127 | 106% (inactive)
CS(=O)(=O)Oc1ccc2c(NC(N)=O)c(C(=O)c3ccc(Cl)cc3Cl)oc2c1 [lirimilast] (10 µM) | 0.204 | 101% (inactive)
CCCCC/C=C\C/C=C\C/C=C\CCCCC(=O)O [gamma-linolenic-acid] (10 µM) | 0.0589 | 102% (inactive)
CC(=O)N1CCN(c2ccc(OC[C@@H]3CO[C@@](Cn4ccnc4)(c4ccc(Cl)cc4Cl)O3)cc2)CC1 (racemic) [ketoconazole] (10 µM) | 0.0784 | 108% (inactive)
C[C@@H]1CC(=O)NN=C1c1ccc(NN=C(C#N)C#N)cc1 [levosimendan] (10 µM) | -0.109 | 117% (inactive)
O=C(Cn1ccnc1[N+](=O)[O-])NCCO [etanidazole] (10 µM) | 0.0673 | 94.5% (inactive)
OC(c1ccccc1)(c1ccccc1)C12CC[N+](CCOCc3ccccc3)(CC1)CC2 [umeclidinium] (10 µM) | 0.162 | 101% (inactive)
CCOC(=O)c1ccc(C#Cc2ccc3c(c2)C(C)(C)CCS3)nc1 [tazarotene] (10 µM) | -0.0471 | 93% (inactive)
COc1ccc(C(C)=O)c(O)c1 [paeonol] (10 µM) | 0.0505 | 100% (inactive)
CCCCc1ccc2[nH]c(NC(=O)OC)nc2c1 [parbendazole] (10 µM) | -0.112 | 111% (inactive)
CN1CCN(CC(=O)N2c3ccccc3C(=O)Nc3cccnc32)CC1 [pirenzepine] (10 µM) | -0.00972 | 108% (inactive)
COc1cc2c(Nc3ccc(NC(=O)c4ccccc4)cc3)ncnc2cc1OCCCN1CCOCC1 (10 µM) | -0.13 | 108% (inactive)
O=C(CC12CC3CC(CC(C3)C1)C2)Nc1cccc2nc(NCCNCCO)ccc12 (10 µM) | -0.132 | 116% (inactive)
Cc1ccc(C(=O)N(CCCN)[C@@H](c2oc3cc(Cl)ccc3c(=O)c2Cc2ccccc2)C(C)C)cc1 (0.833333 µM) | -0.422 | 115% (inactive)
N[C@@H](Cc1cc(I)c(Oc2ccc(O)c(I)c2)c(I)c1)C(=O)O [liothyronine] (10 µM) | 0.106 | 108% (inactive)
Cc1cc(C)c(/C=C2\C(=O)Nc3ccccc32)[nH]1 [semaxanib] (10 µM) | 0.208 | 96% (inactive)
CC1CCc2c(N3CCC(O)CC3)c(F)cc3c(=O)c(C(=O)O)cn1c23 (configuration not stated) [nadifloxacin] (10 µM) | -0.0037 | 106% (inactive)
OC(CCCN1CCN(c2ncc(F)cn2)CC1)c1ccc(F)cc1 (configuration not stated) (10 µM) | 0.0906 | 108% (inactive)
CNC(=O)CN1CCC(Oc2cc3c(Nc4cccc(Cl)c4F)ncnc3cc2OC)CC1 (0.833333 µM) | -0.193 | 107% (inactive)
C[C@H](CCC(=O)O)[C@H]1CC[C@H]2[C@@H]3C(=O)C[C@@H]4CC(=O)CC[C@]4(C)[C@H]3CC(=O)[C@]12C [dehydrocholate-acid] (10 µM) | 0.231 | 94.8% (inactive)
CCCCC(=O)N(Cc1ccc(-c2ccccc2-c2nnn[nH]2)cc1)[C@H](C(=O)O)C(C)C [valsartan] (10 µM) | 0.00713 | 98.5% (inactive)
Cc1c(Cl)c(C)[n+]([O-])c(Cl)c1-c1noc(-c2cc(O)c(O)c([N+](=O)[O-])c2)n1 [opicapone] (10 µM) | 0.125 | 102% (inactive)

Compound | morphology score [1] | SARS-CoV-2 infection rate [2]
CCOC(=O)c1ccc(-n2cc(Cc3cnc(OCC)nc3)c(=O)nc2SCc2ccc(F)cc2)cc1 (10 µM) | 0.18 | 90.5% (inactive)
Cc1nc(NC(=O)N2CCC[C@H]2C(N)=O)sc1-c1ccnc(C(C)(C)C(F)(F)F)c1 [alpelisib] (10 µM) | 0.0577 | 113% (inactive)
CC1CC(OC(=O)C(O)c2ccccc2)CC(C)(C)C1 (configuration not stated) [cyclandelate] (10 µM) | 0.115 | 98% (inactive)
COc1cc(C(=O)NCc2ccc(OCCN(C)C)cc2)cc(OC)c1OC [trimethobenzamide] (10 µM) | 0.00196 | 110% (inactive)
Fc1ccc(C(c2ccc(F)cc2)N2CCN(C/C=C/c3ccccc3)CC2)cc1 [flunarizine] (10 µM) | 0.364 | 69.5% (inactive)
COc1ccc2c(c1)/C(=C/c1cnc[nH]1)C(=O)N2 (0.833333 µM) | -0.0607 | 109% (inactive)
CCCCC1C(=O)N(c2ccccc2)N(c2ccccc2)C1=O [phenylbutazone] (10 µM) | 0.209 | 97.5% (inactive)
C[C@@H]1Cc2c([nH]c3ccccc23)[C@@H](c2c(F)cc(/C=C/C(=O)O)cc2F)N1CC(C)(C)F (10 µM) | -0.0686 | 105% (inactive)
CNC[C@@H]1CC[C@@H](N)[C@@H](O[C@H]2[C@H](O)[C@@H](O[C@H]3OC[C@](C)(O)[C@H](NC)[C@H]3O)[C@H](N)C[C@@H]2N)O1 [micronomicin] (10 µM) | 0.0697 | 96% (inactive)
C[N+](C)(C)CC(=O)O [betaine] (10 µM) | 0.11 | 102% (inactive)
c1ccc(C[C@H](c2ccccc2)N2CCCCC2)cc1 (racemic) [1-(1,2-diphenylethyl)piperidine-(+/-)] (10 µM) | 0.349 | 69% (inactive)
Cc1cnc(-c2cnc(NCCNc3ccc(C#N)cn3)nc2-c2ccc(Cl)cc2Cl)[nH]1 (0.833333 µM) | -0.0902 | 108% (inactive)
Cc1ccc(C)c(Oc2ccncc2C(=O)N2CCN(C3CC3)c3ccccc32)c1 (10 µM) | 0.133 | 108% (inactive)
O=S(=O)(Cc1ccccc1)Nc1ccc(-c2ccc3c(cnn3-c3ccc(F)cc3)c2)c(C(F)(F)F)c1 (10 µM) | 0.22 | 91.5% (inactive)
COc1ccc(-n2c(SCCCN3C(=O)c4cccc5cccc(c45)C3=O)nnc2-c2ccncc2)cc1 (0.833333 µM) | 0.102 | 108% (inactive)
CC(C)(C)NC[C@H](O)c1ccc(O)cc1Cl [meluadrine] (10 µM) | 0.0145 | 94% (inactive)
Cc1cccc2c1CC[C@H](CN1CCC(c3c(Cl)cccc3Cl)CC1)C[C@@H]2O (0.833333 µM) | 0.134 | 98% (inactive)
N=C(N)NC(=O)c1cnn(-c2cccc3ncccc23)c1C1CC1 [zoniporide] (10 µM) | 0.127 | 115% (inactive)
CC(=O)Nc1nnc(S(N)(=O)=O)s1 [acetazolamide] (10 µM) | 0.0392 | 85.5% (inactive)
N[C@@H](CC(=O)N1CCn2c(nnc2C(F)(F)F)C1)Cc1cc(F)c(F)cc1F [sitagliptin] (10 µM) | 0.0472 | 98% (inactive)
COCCOc1cnc2ccn([C@H](C)c3nnc4c(F)cc(-c5cnn(C)c5)cn34)c(=O)c2c1 (10 µM) | 0.0816 | 105% (inactive)
CN(C)C/C=C/C(=O)Nc1cc2c(Nc3ccc(F)c(Cl)c3)ncnc2cc1O[C@H]1CCOC1 [afatinib] (0.833333 µM) | -0.0622 | 114% (inactive)
Cc1cccc(C)c1NC(=O)/N=C1\CCCN1C [xilobam] (10 µM) | 0.132 | 102% (inactive)
N#C/C(=C\c1ccc(O)c(O)c1)C(=O)OCCc1cccs1 (10 µM) | -0.0101 | 108% (inactive)
O=C(O)Cc1ccc(OCCNC[C@H](O)c2ccccc2)cc1 (10 µM) | -0.102 | 106% (inactive)
